These results are taken from ChEMBL document CHEMBL4513216, “Probing the Open Global Health Chemical Diversity Library for Multistage-Active Starting Points for Next-Generation Antimalarials” (ACS Infect Dis, 2020).

About 8,600 (12%) of roughly 69,000 compounds showed an effect of 50% or more. The full list was thinned out, with strong results kept by preference.

The test has as its system Plasmodium berghei. Nature of the test: Screen against P. berghei liver stage (PbLuc), transformed with Luciferase, at 10uM. The following applies: tested at 10 uM. It counts as functional, HepG2.
For `O=C(CSc1ccc2c(c1)OCCO2)NS(=O)(=O)c1cc(F)ccc1F`, the INHIBITION is 27.6%.

As for `Cc1c(C(=O)N2CCNC(=O)C2)sc2nc[nH]c(=O)c12`, the INHIBITION is on record as 20.6%.

On to `Cc1ccnc(NCCCN2CCc3ccccc32)n1`, for which the INHIBITION stood at 3.58%.

In the case of `Cc1nn(C)c(N(C)C)c1CNCc1ccccc1Cn1cccn1`, the INHIBITION was 33.8%.

For `Cc1cc(CS(=O)(=O)C(C)C(=O)N(C)c2ccccc2)on1` (stereo not given), the INHIBITION was found to be 59.4%.

Consider `CC(NCc1ccccc1Br)c1ccc2[nH]c(=O)[nH]c2c1` (stereo not given), for which the INHIBITION stood at 51.6%.

Turning to `NC(=O)CSc1ccccc1NCc1nc(Cc2ccccc2)no1`, the INHIBITION is on record as -75.4%.

As for `COCC1CN(C(=O)CS(C)(=O)=O)Cc2ncn(CC3CC3)c21` (stereo not given), the INHIBITION is given as 50%.

In the case of `CN1CCN(C(=O)Cn2nc(C(F)(F)F)c(Br)c2C2CC2)CC1`, the INHIBITION stood at 16.5%.

For `Cc1nc(C)n(C2CCCN(C(=O)c3ccc(CN(C)C)cc3)C2)n1` (stereo not given), the INHIBITION was determined as 5.45%.

Turning to `CC1(C)CC(n2cc3nc(N4CCOCC4)[nH]cc-3c2=O)CC(C)(C)N1`, the INHIBITION was 60.1%.

Turning to `CCN(C(=O)Cn1cc(NC(=O)C(C)(C)C)cn1)c1ccccc1`, the INHIBITION worked out at 7.65%.

Regarding `Cc1cnc2n(c1=O)C(CC(=O)NCc1ccccc1Cl)CS2` (stereo not given), the INHIBITION was 6.67%.

In the case of `O=C(NCc1ccccn1)[C@]12COC[C@H]1CN(Cc1cccnc1)C2`, the INHIBITION is listed as -17.2%.

As for `CO[C@@H]1c2ccccc2C2(CCN(C(=O)CNS(C)(=O)=O)CC2)[C@H]1O`, the INHIBITION worked out at -6.61%.

Regarding `Cc1cn2cc(-c3nc4c([nH]3)CCCNC4=O)nc2s1`, the INHIBITION was -54.3%.

Regarding `CCN1CCN(C(=O)c2ccc(Cn3ccccc3=O)o2)CC1`, the INHIBITION worked out at 39.6%.

On to `CC(=O)N1CCCN(C(=O)NCCOc2ccc3c(c2)OCO3)CC1`, for which the INHIBITION is -31.8%.

Consider `O=C(COc1coc(CN2CCCC2)cc1=O)Nc1cc(Cl)ccc1Cl`, for which the INHIBITION was -12.5%.

With `CC(=O)Nc1ccsc1C(=O)N1CC[C@H]2CC[C@@H](C1)N2C`, the INHIBITION turned out to be 33.3%.

Regarding `CN1CCN(S(=O)(=O)c2cccc(S(=O)(=O)C3CCS(=O)(=O)C3)c2)CC1` (stereo not given), the INHIBITION stood at 46.7%.

For the molecule `Cc1cs/c(=N\C(=O)Cn2nc(N3CCC(C)CC3)ccc2=O)[nH]1`, the INHIBITION was -6.73%.

Turning to `O=C1CCC2(CCC(NCc3ccc4c(c3)OCO4)CC2)N1` (stereo not given), the INHIBITION worked out at 30.9%.

Take `O=C(NCc1nnc2n1CCCCC2)N1CCC2(CCCCC2)C1`: the INHIBITION came to 47.9%.

With `COCCNC(=O)Nc1ccc(-c2nc(C(C)C)no2)cc1`, the INHIBITION is -36.4%.

As to `Cc1noc(C)c1CN1C[C@H](OCC(=O)N(C)C)[C@H]2OCCC[C@H]21`, the INHIBITION was 10.5%.

For `CC(C)(C)n1nc(C(=O)NC2CCN(CC(N)=O)CC2)cc1C1CC1`, the INHIBITION amounted to 5.03%.

On to `COc1ncccc1CN1CCn2c(C(=O)N3CCCC3)cnc2C1`, for which the INHIBITION was 7.24%.

`COc1ccc(Cl)cc1CN(CC(N)=O)C(C)C`: the INHIBITION amounted to -6.04%.

For the molecule `Cc1n[nH]c(C)c1-c1cnc(CC2CCCN(S(C)(=O)=O)C2)cn1` (stereo not given), the INHIBITION worked out at -38.2%.

Take `COc1nccc(N2CC[C@@H](N3CCN(C)CC3)[C@H](O)C2)c1C#N`: the INHIBITION came to -3.77%.

Turning to `CCc1ccc(C(=O)N2CCC(c3nncn3CC)CC2)s1`, the INHIBITION is 9.14%.

For the molecule `O=C(NCCN1CCOCC1)C(OC1CCCC1)c1ccccc1` (stereo not given), the INHIBITION stood at 69.5%.

For the molecule `CC(=O)N1CCCCCC1C1CCN(Cc2nc(C3CC3)no2)CC1` (stereo not given), the INHIBITION worked out at 55.4%.

Consider `COCC1c2nnn(C)c2CCN1C(=O)COc1ccccc1C` (stereo not given), for which the INHIBITION is given as 22.2%.

As to `O=C(c1cnccn1)N1CCN2C[C@H](OCc3ccccc3)C[C@H]2C1`, the INHIBITION was determined as 11%.

In the case of `CSCC[C@H](N)C(=O)NCc1cc2n(n1)CCCN(C(=O)C1CCC1)C2`, the INHIBITION amounted to 28.5%.

`CCOc1ccc(C(=O)CCC(=O)NCc2cncn2CC)cc1C`: the INHIBITION is listed as -5.59%.

With `O=C(NCc1cccnc1-n1cncn1)c1ccc2c(c1)CCO2`, the INHIBITION was -0.113%.

As for `O=S1(=O)CCC(S(=O)(=O)c2cccc(S(=O)(=O)N3CCOCC3)c2)C1` (stereo not given), the INHIBITION is given as 58.9%.

Take `CSc1nccc(N2CCC(NCCN3CCOCC3)CC2)n1`: the INHIBITION came out at 53.6%.

Consider `OCc1nnn2c1CN(Cc1cccnc1)CCC2`, for which the INHIBITION is recorded as 29%.

As to `CNc1nc(CNC(=O)Nc2ccc(OC(C)C)cc2F)cs1`, the INHIBITION was 72.3%.

`Cc1csc(C2(NC(=O)NCCN3CCOCC3)CCCC2)n1`: the INHIBITION is recorded as 64.5%.

In the case of `O=c1c2cnc(N3CCCCC3)nc2ccn1-c1ccccc1`, the INHIBITION was 19.7%.

For the molecule `CCN(C)c1ncnc2c1CCN(Cc1ccc(F)cc1)CC2`, the INHIBITION is listed as 22.5%.

On to `COc1ccc(F)cc1C(C)NC(=O)NCCCn1cncn1` (stereo not given), for which the INHIBITION stood at 11.9%.

As to `COc1ncc(-c2ccc(C(N)=O)cc2)c(OC)n1`, the INHIBITION is given as 9.41%.

Take `O=C(NCC(=O)N1CCCc2ccccc21)c1c(O)cc(F)cc1F`: the INHIBITION stood at 80.6%.

For `O=C(Nc1nc(-c2ccccc2)ns1)N1CCC(F)CC1`, the INHIBITION is given as -47%.

With `CCCNC(=O)CNc1ccc2c(c1)N(C(=O)OC(C)(C)C)CCC2`, the INHIBITION is listed as 87.2%.

As for `CC(=O)N1CCOC(Cc2cccc(C(F)(F)F)c2)C1` (stereo not given), the INHIBITION came to 7.1%.

In the case of `O=S(=O)(NCc1cccnc1OC1CCCC1)N1CCCCC1`, the INHIBITION turned out to be 21.9%.

Turning to `Cn1ncc2c(N3CCC(F)(F)CC3)nc(-c3ccncc3)nc21`, the INHIBITION was found to be 31%.

Consider `O=C(Cc1cn2ccccc2n1)N1CCCC(n2cccn2)C1` (stereo not given), for which the INHIBITION worked out at 21.5%.
